Source: PubChem BioAssay AID686971 (National Center for Advancing Translational Sciences (NCATS), 2013)
Among all 360,000 compounds or so, about 7,500 (2.1%) were called active. Another 8% or so got no clear call; they are omitted. This is one part of a sample in which actives are shown more often than they occur. Values without a mark were called inactive. The call rests on the fitted dose curve; in most records, active means well fitted cell-killing curve with a large enough effect; inconclusive means small, poorly fitted or top-dose-only effect, or effect the other way, or another doubt; inactive means no such curve, though single readings can be large or run the other way.

Experiment: qHTS for induction of synthetic lethality in tumor cells producing 2HG: qHTS for the HT-1080-IDH1KD cell line;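 on activity, negative = toxicity: 0% = DMSO wells and -100% = cell-free medium wells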
Details: HT-1080 IDH1 knockdown viability, ATP luminescence, 48 h; series mostly up to 46.1 µM; activity, negative = toxicity: at the top concentration
Method in brief: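 In this qHTS, HT-1080 cells depleted of IDH1 are exposed for 48 h at 37 °C to compound titrations. Toxicity is scored from CellTiter-Glo luminescence, with DMSO as full viability and medium alone as none.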
Potency means the concentration at half of the fitted maximal effect.

SMILES	activity, negative = toxicity	Potency
CSc1nc(N(C)NC(=O)c2cccc(C)c2)c2ccccc2n1		0.0461 µM (active)
CCOc1ccc(OCc2ccc(C(=O)Nc3cccc(C)n3)o2)cc1	2.75% [at 9.24 µM]	
CCCCNC(=O)C[C@@H]1C[C@@]2(C(=O)OC)CC(C)(C)CC=C2N(Cc2ccco2)C1=O	4.93%	
COc1ccc(C(=O)N2CC3(C)CC2CC(C)(C)C3)cc1OC (stereo not drawn)	-4.16%	
CC(=O)N1C[C@@H](CO)[C@@H](N(C)C(=O)c2ccco2)C[C@H]1c1ccccc1	-2.1%	
C[C@H](NC(=O)[C@@H]1CCCN1C(=O)[C@@H]1CCCN1C(=O)c1ccccc1)c1ccccc1	7.53%	
CCOC(=O)N1CCN(C(=O)c2ccccc2N(Cc2ccccc2)S(=O)(=O)c2ccc(OC)cc2)CC1		3.26 µM (active)
CCOC(=O)C1(CCOc2ccccc2)CCN(Cc2cc(OC)c(O)cc2Cl)CC1	-15.4%	
CCOc1ccc(CCN2C(=O)c3cccnc3C2=O)cc1OCC	26.8%	
COc1ccc(NC(=O)CN(C)C(=O)c2ccc(COc3ccccc3)o2)cc1	8.48%	
CC(C)(C)CC(C)(C)NCC(O)COCCOc1ccc(Br)cc1 (stereo not drawn)		20.6 µM (active)
CN(C)C(=O)c1cccc(-c2cnc3c(NC=O)cc(-c4ccc(F)cc4)cn23)c1		23.1 µM (active)
COc1cccc(C(=O)Nc2nnc(S(=O)(=O)N3CCCCC3)s2)c1	-13%	
Cc1ccccc1C#CC1=CC(=O)CC(C)(C)C1	-9.77%	
CCCCn1nnnc1C1(C)CCC(=O)N1Cc1ccc(OC)c(OC)c1 (stereo not drawn)	13.4%	
O=C(Cc1ccccc1)NCc1ccc(F)cc1	-2.39%	
CCCCc1nnc(NC(=O)CS(=O)(=O)Cc2ccccc2)s1	-1.65%	
CCOC1=C2CN(S(=O)(=O)c3ccc(C)cc3)[C@H](c3cccs3)C[C@H]2[C@H]2C(=O)N(c3ccccc3)C(=O)[C@H]2C1	9.74%	
COc1ccc(C)c(Cn2c(-c3nonc3N)nc3ccccc32)c1		5.17 µM (active)
CC1=C(C(=O)N2CCOCC2)CC(CC(=O)NCCCN(C)C)C(=O)N1Cc1ccc(C(C)(C)C)cc1 (stereo not drawn)	20.4%	
CC(OC(=O)c1cccc(S(=O)(=O)N2CCOCC2)c1)C(=O)NCC1CCCCC1 (stereo not drawn)	7.1%	

SMILES	activity, negative = toxicity	Potency
Cc1[nH]c2ccccc2c1C(=O)CN1CC(C)CC(C)C1 (stereo not drawn)		18.4 µM (active)
CCc1nc(C)cn1S(=O)(=O)c1cc([N+](=O)[O-])ccc1Cl		3.26 µM (active)
O=C(Nc1cccc(Cl)c1)c1cc([N+](=O)[O-])ccc1N1CCN(CCO)CC1	-0.581%	
CCc1nc2c(OCCOc3ccccc3)cccn2c1N(C)C(=O)c1cccs1	5.52%	
O=S(=O)(Nc1ccc(O)c2ccccc12)c1ccc(OC(F)(F)F)cc1		20.6 µM (active)
CCOC(=O)c1cc(-c2sc(NC(=O)c3ccccc3)nc2C)n(CCO)n1	-19.1%	
CCOC(=O)C1CCN(CCC(=O)Nc2cccc(C)c2)CC1	5.37%	
CCCCn1nnnc1C(c1ccccc1)N1CCN(c2ccccc2OC)CC1 (stereo not drawn)	0.0985%	
CC(C)C1CC2=C(C(=O)OC(C)(C)O2)C(c2ccc(F)cc2)O1 (stereo not drawn)	6.13%	
CCOC(=O)c1ccccc1OC(=O)Oc1ccccc1C(=O)OCC	-13.5%	
Cc1ccc(-c2nn(-c3ccccc3)cc2C(=O)Nc2cccc(S(=O)(=O)N3CCOCC3)c2)cc1	9.95%	
COc1ccccc1CNC(=O)c1cc(=O)c2ccccc2o1	-3.19%	
Nc1nc2cc(Cl)ccc2n1N	8.14%	
O=C1c2cccnc2C(=O)N1Cc1cccs1	16%	
CC(C)NC(=O)Nc1ccc2c(c1)C(=O)N([C@H](C)CO)C[C@H](C)[C@@H](CN(C)Cc1ccc(C(F)(F)F)cc1)OCCCC[C@@H](C)O2	-29.9%	
CC1(C(=O)Nc2ccccc2Br)CCN1C(=O)CC1CC1 (stereo not drawn)	3.95%	
CCC(=O)N1CCN(c2ccccc2NC(=O)COc2cccc(C)c2C)CC1	-0.305%	
CCOC(=O)C1(C)CCCN(C(=O)c2ccc(N(C)C)cc2)C1 (stereo not drawn)	8.71%	
O=C(CSc1nc2cccc(F)c2c(=O)n1-c1ccccc1)Nc1ccc2c(c1)CCC2	18.2%	
COc1ccc(C)cc1S(=O)(=O)N1CCN(S(=O)(=O)c2cc(C(=O)O)ccc2C)CC1	9.87%	
O=C(NCc1ccc(F)cc1F)[C@@H]1CCCN1C(=O)[C@@H]1CCCN1C(=O)c1cccc(Cl)c1	8.01%	

SMILES	activity, negative = toxicity	Potency
CCc1ccccc1OCC(=O)Nc1ccc(C)c(S(=O)(=O)N2CCCCCC2)c1	-17.9%	
COc1ccc(CCC(=O)c2ccc(OC)cc2)cc1	5.62%	
COc1ccc(CNc2ncnc3ccccc23)cc1	-4.12%	
COc1ccc(CNC2CCCCC2)cc1	-1.73%	
COc1ccccc1NC(=O)C(CC(=O)O)Cc1cc(C)cc(C)c1 (stereo not drawn)	0.14%	
CCc1nnc(NC(=O)c2ccco2)s1	0.444%	
CN(C)CCOCCOc1ccc(Cl)c2ccccc12		20.6 µM (active)
Nc1cc(=O)c2[nH]cnc2[nH]1	-25.5%	
Cc1cc(NC(=O)c2ccc(F)cc2)ccc1NC(=O)c1ccco1	-14.9%	
Cc1ccc(-c2nc3ccc(Cl)cn3c2Cc2ccccc2)cc1	14.3%	
COc1ccccc1-c1cc2nc(NCc3cccc(Cl)c3)ccn2n1	-18.2%	
COc1ccc(C2=NOC(C(=O)NCc3ccco3)C2)cc1OC (stereo not drawn)		4.47 µM (active)
CC1CCCC(C)N1C(=O)COC(=O)c1ccccc1C(=O)c1ccccc1 (stereo not drawn)	0.369%	
CCOC(=O)c1c(C(C#N)C#N)cc(C)nc1C	-2.16%	
Cc1cccc(-c2cnc(C(O)c3cc(C)cc(C)c3)[nH]2)c1 (stereo not drawn)	-12.6%	
N#CCCN(C(=O)Nc1ccc(Cl)c(Cl)c1)C1CCCCC1	-16.4%	
CC(C)(O)C#Cc1ccc(CN2CCC(CO)(CCc3ccccc3)CC2)cc1	-15%	
COc1ccc(/C(N)=N/OC(=O)Cc2ccccc2)cc1	12.4%	
C#Cc1cc(N2CCN(C(=O)c3ccoc3)CC2)n2nc(-c3cccc(Cl)c3)cc2n1		9.2 µM (active)
Cc1cc(C)c2cc(C#N)c(N3CCNCC3)nc2c1	1.86%	
COc1ccc(C(O)c2nc(-c3ccc4c(c3)OCO4)cs2)cc1 (stereo not drawn)	-24.8%	
